We go through eight molecules from PubChem BioAssay.

Unmarked numbers belong to inactive results. Calls of active or inactive are those of the source. Unless noted, no stated cut-off is given here; in the data, active means inhibition above about 30%; inactive means the rest.

The term inhibition denotes the drop in the measured response relative to a control, in per cent.

Assay [1] has as its target Nuclear receptor coactivator 3 (Homo sapiens) (UniProt Q9Y6Q9). Nature of the assay: NCOA3 GAL4-fusion reporter inhibition – cell-based, luminescence, quadruplicate, confirmation (AID 588792;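 active means mean inhibition over 43.08%, the solvent-only control mean plus 3 SD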;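 further: 0% = DMSO treated cells and 100% = gossypol at 36 µM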). The conditions noted are these: HEK293 GAL4-SRC3 luciferase reporter, at 3.6 µM, hits give high values. Background: A reporter such as luciferase makes a cellular process visible.
Assay [2] has as its system transactivating tegument protein VP16 (Human herpesvirus 1), Gal4-VP16 luciferase reporter. Nature of the assay: repression of VP16-driven luciferase reporter – cell-based, luminescence, high throughput, counter-screen for SRC3 inhibitor project (AID 588794). Conditions: mammalian cells, at 3.6 µM, hits give high values.
Assay [3] has as its target Nuclear receptor coactivator 1 (Homo sapiens) (UniProt Q15788). Nature of the assay: NCOA1 GAL4-fusion reporter inhibition – cell-based, luminescence, quadruplicate, confirmation (AID 588820;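 active means mean inhibition above 46.68%, the untreated control wells mean plus 3 SD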;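 further: 0% = DMSO wells and 100% = gossypol 36 µM treated wells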). Conditions: HEK293 GAL4-SRC1 luciferase reporter, at 3.6 µM, hits give high values.
Assay [4] is described as follows: repression of VP16-driven luciferase reporter – cell-based, luminescence, high throughput, counter-screen for SRC1 inhibitor project (AID 588824; in the data active means inhibition above about 25%). The conditions noted are these: cell-based VP16 transactivation luciferase luminescence; at 3.6 µM; hits give high values.
The subject of assay [5] is transactivating tegument protein VP16 (Human herpesvirus 1). Nature of the assay: compounds suppressing VP16-driven luciferase signal – cell-based, luminescence, single concentration, counter-screen for SRC2 inhibitor project (AID 652007; in the data active means inhibition above about 36%). Conditions: cell-based VP16 transactivation luciferase reporter, at 8.9 µM, hits give high values. On the technique in general: A counterscreen serves to expose hits that act by an unwanted route or on another target.

In assay [6] the target is Nuclear receptor coactivator 2 (Homo sapiens) (UniProt Q15596). Briefly: inhibition of GAL4-SRC2 driven luciferase expression – cell-based, luminescence, HEK293, triplicate, confirmation (AID 652008;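 active means mean inhibition above 46.5%, the solvent-only control mean plus 3 SD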;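 further: 0% = DMSO-treated cells and 100% = Gossypol at 36 µM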). Conditions: HEK293 GAL4-SRC2 luciferase reporter, at 8.9 µM, hits give high values.
Chain of Nuclear receptor coactivator 2 (Homo sapiens) (Q15596 whole entry, looked up, the tested form may be a part): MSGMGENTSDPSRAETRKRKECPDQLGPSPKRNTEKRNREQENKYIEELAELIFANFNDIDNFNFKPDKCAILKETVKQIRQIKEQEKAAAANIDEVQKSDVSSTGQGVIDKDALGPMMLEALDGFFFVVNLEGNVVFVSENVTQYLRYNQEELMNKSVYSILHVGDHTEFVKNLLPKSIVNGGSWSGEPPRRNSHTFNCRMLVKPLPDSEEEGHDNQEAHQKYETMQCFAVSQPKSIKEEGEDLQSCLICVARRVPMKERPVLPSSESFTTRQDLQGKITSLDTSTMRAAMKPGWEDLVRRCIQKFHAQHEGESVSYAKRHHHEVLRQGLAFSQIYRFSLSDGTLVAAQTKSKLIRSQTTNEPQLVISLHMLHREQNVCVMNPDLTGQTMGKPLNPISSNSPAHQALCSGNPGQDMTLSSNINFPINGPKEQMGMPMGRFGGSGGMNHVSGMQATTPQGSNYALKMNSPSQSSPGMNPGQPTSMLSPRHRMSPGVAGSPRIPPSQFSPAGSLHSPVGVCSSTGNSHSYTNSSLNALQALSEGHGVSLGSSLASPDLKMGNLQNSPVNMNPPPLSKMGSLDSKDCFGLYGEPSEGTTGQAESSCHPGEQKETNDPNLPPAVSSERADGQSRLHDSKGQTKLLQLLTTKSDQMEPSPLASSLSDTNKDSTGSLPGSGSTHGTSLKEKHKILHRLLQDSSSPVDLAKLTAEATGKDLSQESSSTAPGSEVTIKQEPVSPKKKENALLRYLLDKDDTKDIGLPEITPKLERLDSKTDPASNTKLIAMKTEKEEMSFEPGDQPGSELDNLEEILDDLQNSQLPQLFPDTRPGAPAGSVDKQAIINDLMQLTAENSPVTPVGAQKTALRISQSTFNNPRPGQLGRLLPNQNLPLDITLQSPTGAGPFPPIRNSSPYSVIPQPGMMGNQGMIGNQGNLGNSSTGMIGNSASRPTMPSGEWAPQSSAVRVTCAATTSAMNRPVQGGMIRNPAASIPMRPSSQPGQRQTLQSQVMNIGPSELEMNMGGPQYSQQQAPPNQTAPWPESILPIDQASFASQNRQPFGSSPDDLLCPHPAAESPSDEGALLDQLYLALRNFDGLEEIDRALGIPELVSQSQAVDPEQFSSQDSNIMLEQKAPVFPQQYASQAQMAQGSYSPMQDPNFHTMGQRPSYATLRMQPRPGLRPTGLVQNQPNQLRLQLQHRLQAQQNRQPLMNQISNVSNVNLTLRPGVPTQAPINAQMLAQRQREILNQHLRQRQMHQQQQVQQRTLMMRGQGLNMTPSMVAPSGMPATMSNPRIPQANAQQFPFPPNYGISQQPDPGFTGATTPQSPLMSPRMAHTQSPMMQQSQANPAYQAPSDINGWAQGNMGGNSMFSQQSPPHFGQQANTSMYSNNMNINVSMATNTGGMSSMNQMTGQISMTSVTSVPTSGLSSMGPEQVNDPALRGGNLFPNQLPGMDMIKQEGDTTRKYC

Chain of Nuclear receptor coactivator 1 (Homo sapiens) (Q15788 whole entry, looked up, the tested form may be a part): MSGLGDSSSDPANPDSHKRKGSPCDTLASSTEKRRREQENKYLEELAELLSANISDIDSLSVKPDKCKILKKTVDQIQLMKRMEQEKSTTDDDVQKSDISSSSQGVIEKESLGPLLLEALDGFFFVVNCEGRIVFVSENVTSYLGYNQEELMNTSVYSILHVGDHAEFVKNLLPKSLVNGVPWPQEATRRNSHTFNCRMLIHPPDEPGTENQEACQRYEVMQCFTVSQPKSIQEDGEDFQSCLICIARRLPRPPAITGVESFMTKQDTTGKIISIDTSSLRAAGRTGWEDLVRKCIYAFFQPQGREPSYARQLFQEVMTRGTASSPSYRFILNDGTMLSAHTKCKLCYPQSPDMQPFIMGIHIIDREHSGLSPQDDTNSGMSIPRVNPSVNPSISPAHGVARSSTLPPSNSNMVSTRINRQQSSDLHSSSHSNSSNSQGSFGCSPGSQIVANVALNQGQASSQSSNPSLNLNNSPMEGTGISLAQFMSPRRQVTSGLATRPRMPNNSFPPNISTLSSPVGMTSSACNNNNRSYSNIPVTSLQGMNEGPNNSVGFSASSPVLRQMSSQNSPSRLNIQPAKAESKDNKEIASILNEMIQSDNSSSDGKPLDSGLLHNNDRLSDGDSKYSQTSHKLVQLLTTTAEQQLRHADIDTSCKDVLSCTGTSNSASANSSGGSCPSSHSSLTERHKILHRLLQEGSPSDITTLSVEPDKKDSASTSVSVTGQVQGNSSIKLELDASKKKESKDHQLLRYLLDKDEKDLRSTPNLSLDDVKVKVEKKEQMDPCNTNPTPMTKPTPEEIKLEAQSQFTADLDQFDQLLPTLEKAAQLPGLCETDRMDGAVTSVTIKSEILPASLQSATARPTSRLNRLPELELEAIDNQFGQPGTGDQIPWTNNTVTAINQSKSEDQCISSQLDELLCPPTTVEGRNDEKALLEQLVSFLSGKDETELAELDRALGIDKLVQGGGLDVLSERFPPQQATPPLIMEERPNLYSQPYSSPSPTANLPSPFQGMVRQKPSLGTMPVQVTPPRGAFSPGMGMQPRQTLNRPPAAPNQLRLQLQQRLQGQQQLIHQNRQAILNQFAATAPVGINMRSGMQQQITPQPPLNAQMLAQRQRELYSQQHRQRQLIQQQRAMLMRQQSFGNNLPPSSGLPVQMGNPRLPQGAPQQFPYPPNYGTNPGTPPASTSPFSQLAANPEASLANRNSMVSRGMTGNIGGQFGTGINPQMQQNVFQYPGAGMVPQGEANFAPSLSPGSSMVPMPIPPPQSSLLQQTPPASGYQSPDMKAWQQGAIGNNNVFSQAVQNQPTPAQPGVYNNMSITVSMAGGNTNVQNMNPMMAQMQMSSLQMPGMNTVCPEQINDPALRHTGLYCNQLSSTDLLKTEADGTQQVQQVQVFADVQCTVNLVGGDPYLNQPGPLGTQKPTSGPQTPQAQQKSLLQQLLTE
Chain of Nuclear receptor coactivator 3 (Homo sapiens) (Q9Y6Q9 whole entry, looked up, the tested form may be a part): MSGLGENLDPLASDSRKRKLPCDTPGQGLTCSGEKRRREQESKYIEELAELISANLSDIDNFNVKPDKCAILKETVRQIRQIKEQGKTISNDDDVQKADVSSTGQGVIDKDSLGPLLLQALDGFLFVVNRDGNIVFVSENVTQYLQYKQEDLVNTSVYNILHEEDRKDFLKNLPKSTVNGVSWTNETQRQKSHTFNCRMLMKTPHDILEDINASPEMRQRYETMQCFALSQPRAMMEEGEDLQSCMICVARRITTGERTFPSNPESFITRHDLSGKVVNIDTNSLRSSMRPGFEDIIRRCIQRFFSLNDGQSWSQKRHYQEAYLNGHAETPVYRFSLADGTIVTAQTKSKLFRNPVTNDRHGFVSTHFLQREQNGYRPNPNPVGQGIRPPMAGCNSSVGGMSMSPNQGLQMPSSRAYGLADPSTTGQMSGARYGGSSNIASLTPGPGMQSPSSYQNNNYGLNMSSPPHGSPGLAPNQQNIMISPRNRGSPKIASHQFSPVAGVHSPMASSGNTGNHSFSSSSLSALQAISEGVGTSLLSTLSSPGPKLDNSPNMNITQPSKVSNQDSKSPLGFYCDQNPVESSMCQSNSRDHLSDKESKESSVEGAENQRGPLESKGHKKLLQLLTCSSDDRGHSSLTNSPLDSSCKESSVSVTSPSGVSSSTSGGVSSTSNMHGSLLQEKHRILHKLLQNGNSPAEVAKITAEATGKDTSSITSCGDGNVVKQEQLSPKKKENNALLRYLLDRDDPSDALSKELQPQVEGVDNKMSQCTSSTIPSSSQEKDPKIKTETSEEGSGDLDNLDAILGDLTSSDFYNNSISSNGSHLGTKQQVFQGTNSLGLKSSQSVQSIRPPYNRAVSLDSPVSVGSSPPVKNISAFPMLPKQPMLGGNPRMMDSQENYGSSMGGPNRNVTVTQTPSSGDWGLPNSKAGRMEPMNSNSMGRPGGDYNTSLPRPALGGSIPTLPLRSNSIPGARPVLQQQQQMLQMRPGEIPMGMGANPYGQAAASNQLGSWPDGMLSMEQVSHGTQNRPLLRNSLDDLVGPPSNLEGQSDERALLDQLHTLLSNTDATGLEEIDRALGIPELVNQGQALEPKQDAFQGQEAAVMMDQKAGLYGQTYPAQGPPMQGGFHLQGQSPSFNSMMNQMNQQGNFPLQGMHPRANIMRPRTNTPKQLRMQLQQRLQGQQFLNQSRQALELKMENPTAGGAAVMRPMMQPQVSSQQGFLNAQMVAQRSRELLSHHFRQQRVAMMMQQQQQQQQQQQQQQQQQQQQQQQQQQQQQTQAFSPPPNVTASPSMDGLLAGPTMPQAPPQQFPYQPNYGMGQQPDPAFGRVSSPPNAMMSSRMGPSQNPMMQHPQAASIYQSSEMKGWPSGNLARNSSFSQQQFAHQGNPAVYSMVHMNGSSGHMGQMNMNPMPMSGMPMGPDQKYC

As for `COC(=O)Cc1[nH]n(-c2nc3ccccc3s2)c(=O)c1C(C)=Nc1ccc(OC)cc1`, the inhibition in assay [1] was 85.2% (active); in assay [2] it was 78.4% (active); in assay [3], 71.8% (active); in assay [4], 73.8% (active); in assay [5], 91.5% (active); in assay [6], 93.9% (active).
As for `O=C(NC1CCCCC1)C(c1cccnc1)N(C(=O)CCl)c1cccc(Cl)c1` (stereo not drawn), the inhibition is 61.6% (active) in assay [1]; 26.8% in assay [2]; 33.4% in assay [3]; 17.5% in assay [4]; 39.6% (active) in assay [5]; 56.3% (active) in assay [6].
`Nc1ccc(-c2nc3c(Cl)cc(N)cc3[nH]2)cc1`: the inhibition in assay [1] was 18.7%; in assay [2], -18.4%; in assay [3], -18.9%; in assay [4], -17.4%; in assay [5], 28.1%; in assay [6] it was 71.7% (active).
Consider `CCc1c(C)nc2ccc(Br)cc2c1SCCC#N`, for which the inhibition was 58.4% (active) in assay [1]; 44.3% (active) in assay [2]; 66.9% (active) in assay [3]; 33.5% (active) in assay [4]; 9.39% in assay [5]; 34.7% in assay [6].
On to `CC(C)(C)C(=O)Nc1ccc(N=Nc2ccccc2)cc1`, for which the inhibition is 69.1% (active) in assay [1]; 28.6% in assay [2]; -19.6% in assay [3]; -23.9% in assay [4]; 54.7% (active) in assay [5]; 66% (active) in assay [6].
For the molecule `Cc1ccc(C)c(N2CCN(C(=O)CCS(=O)(=O)c3ccc4c(c3)NC(=O)CO4)CC2)c1`, the inhibition in assay [1] was -1.43%; in assay [2] it was 16.3%; in assay [3], -0.57%; in assay [4], 17.9%; in assay [5], 3.15%; in assay [6], 15.3%.
As to `CCOc1ccc(/C=C2\SC(=S)N(CCCC(=O)NCCCN3CCOCC3)C2=O)cc1`, the inhibition in assay [1] was 29.9%; in assay [2], 10.6%; in assay [3], 22.1%; in assay [4], 7.63%; in assay [5], 59.8% (active); in assay [6], 90% (active).
As to `C=C1C(=O)O[C@H]2C[C@H]1[C@@H](OC(C)=O)C/C(C)=C/CC/C(C)=C\CC[C@]2(C)O`, the inhibition was 43.6% (active) in assay [1]; 57.6% (active) in assay [2]; 37% in assay [3]; 49.1% (active) in assay [4]; 34.3% in assay [5]; 28.4% in assay [6].
